In PubChem BioAssay (EPA / NIEHS):
Inconclusive results are not listed. The source made the active and inactive calls. Rule for the calls, unless noted: active = hit-call score of the fitted dose curve at least 0.9, where 1 is the maximum; inactive = score below 0.9.

Columns and labels:
[1] = biological target: human RAR-related Orphan Receptor gamma (RORg), RORC (gene 6097) (UniProt P51449); experiment: ATG_RORg_TRANS: Attagene TRANS-FACTORIAL HepG2 Assay for human RAR-related Orphan Receptor gamma (RORg) (AID 2283011; active = hit-call score of the fitted dose curve at least 0.9, where 1 is the maximum)
Chain of human RAR-related Orphan Receptor gamma (RORg), RORC (gene 6097) (P51449 whole entry, looked up, the tested form may be a part): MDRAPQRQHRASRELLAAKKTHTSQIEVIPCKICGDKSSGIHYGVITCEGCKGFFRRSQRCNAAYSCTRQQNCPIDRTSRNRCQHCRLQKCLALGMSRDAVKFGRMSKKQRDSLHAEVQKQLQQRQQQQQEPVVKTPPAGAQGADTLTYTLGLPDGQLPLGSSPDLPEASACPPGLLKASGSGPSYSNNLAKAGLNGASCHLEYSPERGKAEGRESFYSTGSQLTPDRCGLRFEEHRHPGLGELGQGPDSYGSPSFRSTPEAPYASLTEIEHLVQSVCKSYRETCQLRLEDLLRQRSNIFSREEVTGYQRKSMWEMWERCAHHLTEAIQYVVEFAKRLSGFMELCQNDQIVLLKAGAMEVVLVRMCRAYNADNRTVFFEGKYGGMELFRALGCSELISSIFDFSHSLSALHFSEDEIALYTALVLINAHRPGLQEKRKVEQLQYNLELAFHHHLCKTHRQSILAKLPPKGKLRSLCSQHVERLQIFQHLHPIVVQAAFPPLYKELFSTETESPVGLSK
In short: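 First, HepG2 liver cells were transfected with GAL4-UAS-driven reporter constructs and the RORg-Gal4 fusion. Next, they were treated with chemical for 24 h. Finally, reporter mRNA was quantified by RT-PCR and capillary electrophoresis, with upward activity fitted against DMSO.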

[2] = biological target: Retinoic acid receptor RXR-alpha (Homo sapiens) (UniProt P19793); experiment: ATG_RXRa_TRANS: Attagene TRANS-FACTORIAL HepG2 Assay for human Retinoid X Receptor alpha (RXRa) (AID 2283012; active = hit-call score of the fitted dose curve at least 0.9, where 1 is the maximum)
Chain of Retinoic acid receptor RXR-alpha (Homo sapiens) (P19793 whole entry, looked up, the tested form may be a part): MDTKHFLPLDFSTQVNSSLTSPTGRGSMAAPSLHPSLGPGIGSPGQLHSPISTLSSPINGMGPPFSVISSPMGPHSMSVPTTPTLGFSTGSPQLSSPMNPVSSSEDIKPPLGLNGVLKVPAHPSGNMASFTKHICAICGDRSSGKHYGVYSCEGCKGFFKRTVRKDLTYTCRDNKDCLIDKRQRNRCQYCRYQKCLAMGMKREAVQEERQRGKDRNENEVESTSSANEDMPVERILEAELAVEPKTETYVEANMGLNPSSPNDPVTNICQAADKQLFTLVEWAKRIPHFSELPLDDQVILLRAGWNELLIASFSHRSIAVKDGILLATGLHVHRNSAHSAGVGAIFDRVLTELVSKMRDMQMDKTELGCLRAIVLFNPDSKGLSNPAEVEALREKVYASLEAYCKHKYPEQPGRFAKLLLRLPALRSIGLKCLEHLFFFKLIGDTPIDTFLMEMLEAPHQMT
In short: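 Measures exogenous chimeric NR-GAL4 activity in transfected HepG2 liver cells after 24 h of dosing. Induced reporter mRNA was detected by RT-PCR with capillary electrophoresis, and gain of signal was analysed against DMSO.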

[3] = biological target: human Retinoid X Receptor beta (RXRb), RXRB (gene 6257) (UniProt P28702); experiment: ATG_RXRb_TRANS: Attagene TRANS-FACTORIAL HepG2 Assay for human Retinoid X Receptor beta (RXRb) (AID 2283013; active = hit-call score of the fitted dose curve at least 0.9, where 1 is the maximum)
Chain of human Retinoid X Receptor beta (RXRb), RXRB (gene 6257) (P28702 whole entry, looked up, the tested form may be a part): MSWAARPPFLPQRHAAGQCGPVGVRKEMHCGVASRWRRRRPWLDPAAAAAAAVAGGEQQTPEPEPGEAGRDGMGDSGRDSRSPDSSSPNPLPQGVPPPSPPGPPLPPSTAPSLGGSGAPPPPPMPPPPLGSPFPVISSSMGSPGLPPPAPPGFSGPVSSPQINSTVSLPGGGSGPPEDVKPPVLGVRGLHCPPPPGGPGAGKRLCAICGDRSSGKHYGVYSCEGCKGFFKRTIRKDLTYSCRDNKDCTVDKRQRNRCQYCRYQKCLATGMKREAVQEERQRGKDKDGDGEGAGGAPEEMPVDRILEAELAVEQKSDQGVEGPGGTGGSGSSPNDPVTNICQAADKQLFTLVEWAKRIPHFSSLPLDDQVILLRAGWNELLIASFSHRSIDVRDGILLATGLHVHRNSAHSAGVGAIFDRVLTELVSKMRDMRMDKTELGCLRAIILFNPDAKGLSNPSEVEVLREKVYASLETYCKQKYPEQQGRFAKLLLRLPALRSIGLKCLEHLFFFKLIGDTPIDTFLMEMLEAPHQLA
In short: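 Chimeric receptor-Gal4 activity was assessed in transiently transfected human HepG2 cells after 24 h exposure. Transcripts from GAL4-UAS reporters were quantified by fluorescent RT-PCR and capillary electrophoresis, with DMSO as negative control and baseline.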

[4] = biological target: human Thyroid Receptor alpha (THRa1), THRA (gene 7067) (UniProt P10827); experiment: ATG_THRa1_TRANS: Attagene TRANS-FACTORIAL HepG2 Assay for human Thyroid Receptor alpha (THRa1) (AID 2283014; active = hit-call score of the fitted dose curve at least 0.9, where 1 is the maximum)
Chain of human Thyroid Receptor alpha (THRa1), THRA (gene 7067) (P10827 whole entry, looked up, the tested form may be a part): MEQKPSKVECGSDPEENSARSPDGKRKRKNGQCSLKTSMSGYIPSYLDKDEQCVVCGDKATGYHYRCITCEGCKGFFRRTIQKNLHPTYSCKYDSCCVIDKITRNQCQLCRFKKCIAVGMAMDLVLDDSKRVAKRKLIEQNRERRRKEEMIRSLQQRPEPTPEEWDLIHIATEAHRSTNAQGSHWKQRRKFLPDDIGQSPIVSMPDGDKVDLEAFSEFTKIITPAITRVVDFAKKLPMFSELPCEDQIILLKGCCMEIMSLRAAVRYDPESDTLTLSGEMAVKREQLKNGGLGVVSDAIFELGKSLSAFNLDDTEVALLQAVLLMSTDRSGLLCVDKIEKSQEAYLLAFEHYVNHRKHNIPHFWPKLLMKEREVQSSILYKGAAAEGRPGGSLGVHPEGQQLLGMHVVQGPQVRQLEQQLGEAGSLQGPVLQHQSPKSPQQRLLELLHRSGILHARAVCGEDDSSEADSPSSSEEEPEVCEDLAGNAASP
In short: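 Reporter transcript induction, read by capillary electrophoresis of 6-FAM-labelled RT-PCR products, reflects activity of a transfected THRa1-Gal4 fusion in HepG2 liver cells. Cells were dosed for 24 h; activity was fitted in the positive direction against DMSO.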

[5] = read-out: E-selectin (Homo sapiens) (UniProt P16581); experiment: BSK_3C_Eselectin: BioMAP Diversity Plus: 3C Assay for Eselectin Biomarker Activity (AID 2283015); details: primary human endothelial cells (HUVEC); actives raise or lower the signal
In short: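 ELISA read-out of E-selectin on endothelial monolayers after 24 h chemical treatment. Human umbilical vein primary cells served as the system, with DMSO defining baseline activity for bidirectional fitting.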

[6] = read-out: Interleukin-1 alpha (IL1a), IL1A (gene 3552); experiment: BSK_BE3C_IL1a: BioMAP Diversity Plus: BE3C Assay for Interleukin-1 alpha (IL1a) Biomarker Activity (AID 2283016); details: primary human bronchial epithelial cells; actives raise or lower the signal
In short: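 Signal from IL-1a ELISA, taken 24 h after chemical dosing of human bronchial epithelial cells, is compared with DMSO as baseline using bidirectional curve fitting.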

[7] = read-out: Monocyte Chemoattractant Protein-1 (MCP1), CCL2 (gene 6347); experiment: BSK_3C_MCP1: BioMAP Diversity Plus: 3C Assay for Monocyte Chemoattractant Protein-1 (MCP1) Biomarker Activity (AID 2283017); details: primary human endothelial cells (HUVEC); actives raise or lower the signal
In short: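 ELISA read-out of MCP-1 from human umbilical vein endothelial cell cultures harvested 24 h post-dosing. Gain or loss of signal was fitted relative to DMSO.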

[8] = read-out: Monocyte Chemoattractant Protein-1 (MCP1), CCL2 (gene 6347); experiment: BSK_4H_MCP1: BioMAP Diversity Plus: 4H Assay for Monocyte Chemoattractant Protein-1 (MCP1) Biomarker Activity (AID 2283018); details: primary human endothelial cells (HUVEC); actives raise or lower the signal
In short: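 Endothelial cells from umbilical vein were treated with test chemical, then after 24 h MCP-1 levels were quantified by ELISA; endpoint values came from bidirectional fitting with DMSO as baseline of activity.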

[9] = read-out: Interleukin-8 (IL8), CXCL8 (gene 3576); experiment: BSK_3C_IL8: BioMAP Diversity Plus: 3C Assay for Interleukin-8 (IL8) Biomarker Activity (AID 2283020); details: primary human endothelial cells (HUVEC); actives raise or lower the signal
In short: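 Endothelial primary cells of human umbilical vein origin are dosed with chemical; after 24 h the IL-8 biomarker is measured by ELISA, and concentration–response is fitted in both directions versus DMSO.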

[10] = read-out: Monokine induced gamma interferon (MIG), CXCL9 (gene 4283); experiment: BSK_3C_MIG: BioMAP Diversity Plus: 3C Assay for Monokine induced gamma interferon (MIG) Biomarker Activity (AID 2283021); details: primary human endothelial cells (HUVEC); actives raise or lower the signal;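 for AC50: MIG protein level measured by immunoassay in the treated endothelial cultures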
In short: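 Endothelial primary cells (human umbilical vein) are dosed with test chemical in the 3C system. MIG levels are measured by ELISA at 24 h and fitted in both directions relative to DMSO.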

[11] = biological target: human Vitamin D Receptor (VDR), VDR (gene 7421) (UniProt P11473); experiment: ATG_VDR_TRANS: Attagene TRANS-FACTORIAL HepG2 Assay for human Vitamin D Receptor (VDR) (AID 2283022; active = hit-call score of the fitted dose curve at least 0.9, where 1 is the maximum)
Chain of human Vitamin D Receptor (VDR), VDR (gene 7421) (P11473 whole entry, looked up, the tested form may be a part): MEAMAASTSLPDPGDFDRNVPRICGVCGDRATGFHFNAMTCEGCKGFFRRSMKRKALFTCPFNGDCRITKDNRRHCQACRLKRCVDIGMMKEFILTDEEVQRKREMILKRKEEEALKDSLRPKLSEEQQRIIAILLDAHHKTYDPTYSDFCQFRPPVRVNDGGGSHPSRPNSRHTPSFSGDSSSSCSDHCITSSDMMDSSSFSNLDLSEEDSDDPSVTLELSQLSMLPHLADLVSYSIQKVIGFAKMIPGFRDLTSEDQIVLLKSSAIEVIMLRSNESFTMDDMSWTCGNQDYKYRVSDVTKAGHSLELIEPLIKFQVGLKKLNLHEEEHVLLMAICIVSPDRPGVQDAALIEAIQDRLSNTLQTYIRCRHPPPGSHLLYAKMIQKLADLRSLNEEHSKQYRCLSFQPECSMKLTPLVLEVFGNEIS
In short: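 Steps: transfect HepG2 with GAL4-UAS-driven reporter constructs; dose compounds 24 h; isolate RNA, reverse-transcribe, PCR-amplify with 6-FAM-labelled primer extension and HpaI digestion; quantify fragments by capillary electrophoresis relative to DMSO.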

[12] = BSK_3C_SRB: Viability Assessment in the BioMAP Diversity Plus: 3C Assay (AID 2283023); details: primary human endothelial cells (HUVEC);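 note: fitted both ways against DMSO so a hit may be signal rise or drop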
In short: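 Absorbance at 560 nm of sulforhodamine B-stained (0.1%) total protein served as a cytotoxicity readout in human umbilical vein endothelial cells, 24 h after chemical treatment. Signal was fitted bidirectionally relative to DMSO.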

[13] = read-out: Matrix Metallopeptidase 1 (MMP1), MMP1 (gene 4312); experiment: BSK_BE3C_MMP1: BioMAP Diversity Plus: BE3C Assay for Matrix Metallopeptidase 1 (MMP1) Biomarker Activity (AID 2283024); details: primary human bronchial epithelial cells; actives raise or lower the signal
In short: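 MMP1 signal, measured by ELISA after a 24 h chemical exposure of human primary bronchial epithelial cells, is analysed with bidirectional fitting using DMSO as negative control.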

[14] = BSK_3C_Vis: BioMAP Diversity Plus: 3C Assay for Morphology Visualization (AID 2283025); details: primary human endothelial cells (HUVEC);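 note: fitted both ways so gain or loss versus DMSO counts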
In short: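 Morphology read by light microscopy serves as a background control for the multiplexed 3C assay in human umbilical vein endothelial cells, taken 24 h after dosing, with DMSO as the negative control and bidirectional curve fitting.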

[15] = read-out: Pselectin, SELP (gene 6403); experiment: BSK_4H_Pselectin: BioMAP Diversity Plus: 4H Assay for Pselectin Biomarker Activity (AID 2283026); details: primary human endothelial cells (HUVEC); actives raise or lower the signal
In short: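 Endothelial primary cells (human umbilical vein) are dosed, incubated 24 h, and assayed for surface P-selectin by ELISA; responses in either direction are fitted relative to the DMSO negative control.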

[16] = BSK_4H_SRB: Viability Assessment in the BioMAP Diversity Plus: 4H Assay (AID 2283027); details: primary human endothelial cells (HUVEC);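 note: cells exposed to compound for 24 h before staining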;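 for AC50: curves fitted both ways versus DMSO so AC50 may be loss or gain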
In short: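 Cytotoxicity readout: sulforhodamine B (0.1%) staining of total protein after 10% TCA fixation, measured at 560 nm in human umbilical vein endothelium at 24 h. DMSO set the baseline; fitting was bidirectional.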

[17] = BSK_BE3C_SRB: Viability Assessment in the BioMAP Diversity Plus: BE3C Assay (AID 2283028); details: primary human bronchial epithelial cells;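 for AC50: fitted both ways so AC50 may mark signal gain or loss versus DMSO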
In short: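 Cells (human bronchial epithelial, primary) are treated with chemicals, and after 24 h the parallel cultures are fixed in 10% TCA. These are then stained with 0.1% SRB and read at 560 nm. Gain or loss of signal is fitted relative to DMSO.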

[18] = read-out: Thrombomodulin, THBD (gene 7056); experiment: BSK_3C_Thrombomodulin: BioMAP Diversity Plus: 3C Assay for Thrombomodulin Biomarker Activity (AID 2283029); details: primary human endothelial cells (HUVEC); actives raise or lower the signal
In short: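 Endothelial cells from umbilical vein are dosed with test chemical and incubated 24 h. Thrombomodulin is then quantified by ELISA, with DMSO serving as negative control and activity baseline.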

[19] = biological target: human RAR-related Orphan Receptor beta (RORb), RORB (gene 6096) (UniProt Q92753); experiment: ATG_RORb_TRANS: Attagene TRANS-FACTORIAL HepG2 Assay for human RAR-related Orphan Receptor beta (RORb) (AID 2283010; active = hit-call score of the fitted dose curve at least 0.9, where 1 is the maximum)
Chain of human RAR-related Orphan Receptor beta (RORb), RORB (gene 6096) (Q92753 whole entry, looked up, the tested form may be a part): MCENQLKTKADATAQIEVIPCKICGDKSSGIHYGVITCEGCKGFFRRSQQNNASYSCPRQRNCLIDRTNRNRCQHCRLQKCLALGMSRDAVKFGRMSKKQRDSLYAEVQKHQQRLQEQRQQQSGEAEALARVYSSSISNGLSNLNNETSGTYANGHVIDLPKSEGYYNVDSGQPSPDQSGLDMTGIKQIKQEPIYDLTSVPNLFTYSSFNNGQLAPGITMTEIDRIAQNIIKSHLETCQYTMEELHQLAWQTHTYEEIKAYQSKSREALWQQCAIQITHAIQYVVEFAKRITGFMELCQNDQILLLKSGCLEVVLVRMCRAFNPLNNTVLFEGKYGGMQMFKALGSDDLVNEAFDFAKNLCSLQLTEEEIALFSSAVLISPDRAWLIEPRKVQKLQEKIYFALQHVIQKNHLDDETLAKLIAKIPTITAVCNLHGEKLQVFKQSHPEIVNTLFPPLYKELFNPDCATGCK
In short: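 Transfect HepG2 with multiple GAL4-UAS reporter transcription units; dose chemicals for 24 h; isolate RNA, reverse-transcribe and PCR-amplify reporter sequences; label, digest and resolve fragments by capillary electrophoresis; fit increases relative to DMSO.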

[20] = read-out: Human Leukocyte Antigen - DR isotype (HLADR), HLA-DRA (gene 3122); experiment: BSK_3C_HLADR: BioMAP Diversity Plus: 3C Assay for Human Leukocyte Antigen - DR isotype (HLADR) Biomarker Activity (AID 2283019); details: primary human endothelial cells (HUVEC); actives raise or lower the signal
In short: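 ELISA readout of surface HLA-DR on human umbilical vein endothelium, taken 24 h after chemical treatment. Gain- and loss-of-signal were both fitted relative to DMSO.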

Measured: AC50

Chain of E-selectin (Homo sapiens) (P16581 whole entry, looked up): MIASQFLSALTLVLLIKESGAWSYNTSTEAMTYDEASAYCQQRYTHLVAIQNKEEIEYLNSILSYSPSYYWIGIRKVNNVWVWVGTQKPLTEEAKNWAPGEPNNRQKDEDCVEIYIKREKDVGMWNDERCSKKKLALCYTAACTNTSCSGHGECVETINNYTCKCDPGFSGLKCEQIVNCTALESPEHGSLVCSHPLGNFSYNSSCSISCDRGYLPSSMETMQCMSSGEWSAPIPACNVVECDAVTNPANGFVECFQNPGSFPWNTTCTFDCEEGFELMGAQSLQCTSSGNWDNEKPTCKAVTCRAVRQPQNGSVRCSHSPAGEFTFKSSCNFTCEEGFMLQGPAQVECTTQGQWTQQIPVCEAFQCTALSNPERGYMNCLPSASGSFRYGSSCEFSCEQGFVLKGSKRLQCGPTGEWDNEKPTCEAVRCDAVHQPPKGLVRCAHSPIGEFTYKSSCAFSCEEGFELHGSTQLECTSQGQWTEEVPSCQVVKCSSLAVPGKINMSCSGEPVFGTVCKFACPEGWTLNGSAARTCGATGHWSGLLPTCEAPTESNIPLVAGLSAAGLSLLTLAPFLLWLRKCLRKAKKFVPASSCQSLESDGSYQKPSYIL

Nc1c(Cl)cc([N+](=O)[O-])cc1Cl
not listed: [19] | [20]
inactive: all other assays above

COP(=O)(OC)C(O)C(Cl)(Cl)Cl (stereo unspecified)
active: [14] 9.8 µM
inactive: all other assays above

C#CC(C)(C)NC(=O)c1cc(Cl)cc(Cl)c1
active: [20] 19.1 µM | [14] 3.25 µM
not listed: [11]
inactive: all other assays above

O=c1ccc(=O)[nH][nH]1
not listed: [11]
inactive: all other assays above

CC[C@H](C)[C@H]1O[C@]2(C=C[C@@H]1C)C[C@@H]1C[C@@H](C/C=C(\C)[C@@H](O[C@H]3C[C@H](OC)[C@@H](O[C@H]4C[C@H](OC)[C@@H](NC)[C@H](C)O4)[C@H](C)O3)[C@@H](C)/C=C/C=C3\CO[C@@H]4[C@H](O)C(C)=C[C@@H](C(=O)O1)[C@]34O)O2
inactive: [19] | [1] | [2] | [11]
active: [5] 8.63 µM | [6] 7.71 µM | [7] 3.66 µM | [8] 2.88 µM | [9] 6.22 µM | [10] 9.14 µM | [12] 2.43 µM | [13] 11.9 µM | [14] 1.61 µM | [15] 1.77 µM | [16] 5.17 µM | [17] 2.87 µM | [18] 1.88 µM

CCCOc1nn(C(=O)NS(=O)(=O)c2ccccc2C(=O)OC)c(=O)n1C
not listed: [1] | [3] | [11]
inactive: all other assays above

CCOC(=O)COc1cc(-c2nn(C)c(OC(F)F)c2Cl)c(F)cc1Cl
active: [8] 10.1 µM | [15] 6.73 µM
not listed: [19]
inactive: all other assays above

CCOP(=S)(OCC)Oc1ccc([N+](=O)[O-])cc1
active: [8] 25.2 µM | [14] 39 µM | [17] 21.5 µM
not listed: [2] | [4] | [11]
inactive: all other assays above

CCC(=NOC/C=C/Cl)C1=C(O)CC(C2CCOCC2)CC1=O (stereo unspecified)
not listed: [11] | [20]
inactive: all other assays above

CC(C)=CC1C(C(=O)OCN2C(=O)C3=C(CCCC3)C2=O)C1(C)C (stereo unspecified)
active: [5] 26.9 µM | [7] 7.53 µM | [20] 27.9 µM | [12] 27.2 µM | [13] 11.3 µM | [15] 20 µM
inactive: all other assays above

CNC(=O)ON=C(C)SC
not listed: [2] | [4] | [11] | [20]
inactive: all other assays above

CNC(=O)Oc1cccc2c1OC(C)(C)O2
active: [5] 27.3 µM | [12] 20 µM | [15] 16.7 µM
not listed: [1] | [2] | [4] | [20]
inactive: all other assays above
